Test [1] in a line: APR_HepG2_P-H2AX_72hr: Apredica 72-hour HepG2 Assay for H2AX Phosphorylation (AID 2282916).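 Also: phospho-histone H2A.x immunostain intensity per cell marking DNA damage.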 The note with it: imaging, actives raise or lower the signal. The procedure, abridged: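 HepG2; cpd 0.39–200 uM ×10 conc, duplicates; 0.5% DMSO; 72 hr. Fix 3.7% formaldehyde 30 min RT, 0.5% Triton X-100 10 min. Anti-phospho-H2A.x 1:200 + Hoechst 2 ug/mL, 60 min RT; ArrayScan imaging.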

Test [2] can be described thus: APR_HepG2_MitoMembPot_72hr: Apredica 72-hour HepG2 Assay for Mitochondrial Membrane Potential (AID 2282917). The note with it: imaging, actives raise or lower the signal. In outline: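 HepG2 cells dosed 72 hr with compound at 0.39–200 uM in duplicate, 0.5% v/v DMSO final. Mitochondria stained with 250 nM MitoTracker Red CMXRos for 30 min before formaldehyde fixation, imaged by high-content fluorescence; bidirectional fit versus DMSO.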

The nature of test [3]: APR_HepG2_MitoticArrest_72hr: Apredica 72-hour HepG2 Assay for Mitotic Arrest (AID 2282918). The note with it: high-content imaging, actives raise or lower the signal. In outline:
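Using high-content imaging of fixed HepG2 cells, phospho-histone H3 signal was measured following a 72 hr incubation with ten-point compound dilutions up to 200 uM. DMSO served as the negative control and baseline for bidirectional curve fitting.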

Test [4] can be described thus: APR_HepG2_MicrotubuleCSK_72hr: Apredica 72-hour HepG2 Assay for Microtubule CSK Stabilty (AID 2282919). Particulars: HepG2 microtubule cytoskeleton, high-content imaging, actives raise or lower the signal. In outline: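 HepG2 cells were exposed 72 hr to compound at 0.39–200 uM in duplicate (0.5% DMSO final), then fixed and permeabilized. Alpha-tubulin immunofluorescence was imaged by high-content microscopy, with bidirectional fitting against DMSO and taxol as positive control.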

A short description of test [5]: APR_HepG2_P-H2AX_24hr: Apredica 24-hour HepG2 Assay for H2AX Phosphorylation (AID 2282920). Particulars: high-content imaging, actives raise or lower the signal. In outline: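 Human HepG2 liver cells, treated 24 hr with test chemicals (0.39–200 uM, final DMSO 0.5% v/v), are fixed and co-stained for phospho-H2A.x and c-Jun with Hoechst. Imaged intensity is fitted in both directions against DMSO controls.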

The nature of test [6]: APR_HepG2_StressKinase_72hr: Apredica 72-hour HepG2 Assay for Stress Kinase (AID 2282921). Particulars: HepG2 stress kinase (phospho-c-Jun) imaging, actives raise or lower the signal. The procedure, abridged: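 Dose 0.39–200 uM (10 pts, duplicate), 0.5% DMSO; 72 h; fix 3.7% formaldehyde 30 min RT; Triton permeabilize; anti-phospho-c-Jun/Cy3 + Hoechst 60 min RT; image 20x; fit gain/loss vs DMSO.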

Test [7] can be described thus: APR_HepG2_StressKinase_24hr: Apredica 24-hour HepG2 Assay for Stress Kinase (AID 2282922). Particulars: HepG2 stress kinase (phospho-c-Jun) imaging, actives raise or lower the signal. In outline:
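HepG2 cells exposed 24 h to 0.39–200 uM compound in duplicate (0.5% v/v DMSO final). Cells fixed in 3.7% formaldehyde, permeabilized and immunostained for phospho-c-Jun; read by high-content fluorescence imaging, fitted bidirectionally against DMSO.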

The nature of test [8]: APR_HepG2_p53Act_72hr: Apredica 72-hour HepG2 Assay for p53 Activation (AID 2282923).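 Also: average cellular p53 protein immunofluorescence intensity in HepG2 cells.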 Particulars: high-content imaging, actives raise or lower the signal. The procedure, abridged:
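10-pt conc. 0.39–200 uM, duplicate, 0.5% DMSO; 72 hr exposure; 3.7% formaldehyde fix, 0.5% Triton perm; sheep anti-p53/Cy5 + Hoechst; ArrayScan 20x, 6 images/well; gain/loss fit vs DMSO.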

Test [9] can be described thus: APR_HepG2_MitoMass_72hr: Apredica 72-hour HepG2 Assay for Mitochondrial Mass (AID 2282924).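 Also: MitoTracker Red CMXRos stain intensity per cell imaged as mitochondrial mass.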 Particulars: high-content imaging, actives raise or lower the signal. In outline:
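HepG2 cells dosed 72 hr at 0.39–200 uM (0.5% DMSO), in duplicate. MitoTracker Red CMXRos 250 nM loaded 30 min before formaldehyde fixation; high-content fluorescence imaging, bidirectional fit versus DMSO.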

A short description of test [10]: APR_HepG2_NuclearSize_72hr: Apredica 72-hour HepG2 Assay for Nuclear Size (AID 2282925). Particulars: high-content imaging, actives raise or lower the signal. The procedure, abridged: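 HepG2 cells dosed 72 h at 0.39–200 uM (10 concentrations, duplicate) in 0.5% v/v DMSO final. Fixed, Hoechst 33342-stained nuclei imaged; nuclear diameter measured by automated image analysis. Bidirectional fit versus DMSO.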

The structures appear in SMILES notation. Activity calls are given as the source filed them. The calls were made as follows: active = hit-call score of the fitted dose curve at least 0.9, where 1 is the maximum; inactive = score below 0.9.

With `COCC(C)OCC(C)OCC(C)O` (stereo not given), the call in [1], in test [2], in test [3], in test [4], in [5] and in test [6] was inactive. The compound was called inactive in test [7], in test [8], in test [9] and in test [10].
Usually AC50 stands for the concentration giving half of the maximal activity seen. In the case of `CN1C(=O)N(c2ccccc2Br)Cc2cnc(Nc3ccc4c(c3)OCC(CO)O4)nc21` (stereo not given), the AC50 in test [1] was 3.96 µM (active); in test [3] it was 2.57 µM (active); in [5] it was 5.05 µM (active); in test [8], 4.04 µM (active); in test [9], 19.8 µM (active). The compound was classed as inactive in [2], in [4], in test [6], in test [7] and in test [10].
Consider `CC(C)(C)c1csc(-c2cc3cc(OCc4ccccc4CC(=O)O)ccc3o2)n1`, for which the call in [1], in [2], in [3], in test [4], in [5] and in [6] was inactive. In addition, the outcome in [7], in [9] and in test [10] was inactive.
Consider `O=C(OCCCCCCOC(=O)c1ccccc1)c1ccccc1`, for which the compound was called inactive in test [1], in test [2], in [3], in [4], in test [5] and in [7]. Further, the compound was called inactive in test [8], in [9] and in [10].
As to `Clc1ccccc1C(c1ccccc1)(c1ccccc1)n1ccnc1`, the AC50 in test [1] is 25.8 µM (active); in test [3], 24.8 µM (active); in test [5], 79.4 µM (active); in test [6] it was 29.3 µM (active); in [7] it was 62 µM (active); in [10], 55.5 µM (active). Further, the compound was classed as inactive in test [2], in [4] and in test [9].
With `CCCCOC(=O)c1ccc(O)cc1`, the call in [1], in [2], in test [3], in test [4], in [5] and in test [6] was inactive. For the same compound, the outcome in [7], in [8], in test [9] and in [10] was inactive.
Take `CC[C@@H]1C[C@H](N(Cc2cc(C(F)(F)F)cc(C(F)(F)F)c2)C(C)=O)c2cc(C(F)(F)F)ccc2N1C(=O)OC(C)C`: the compound was called inactive in [1], in [2], in [3], in test [4], in test [5] and in test [6]. In addition, the result in test [7], in [8], in [9] and in test [10] was inactive.
Turning to `Cc1ccc(C(C)C)cc1`, the result in test [1], in test [2], in test [3], in test [4], in test [5] and in [6] was inactive. In addition, the compound was classed as inactive in test [7], in test [9] and in [10].
With `O=C1CCC(C2CCCCC2)CC1`, the call in [1], in test [2], in test [3], in test [4], in test [5] and in test [7] was inactive. The compound was called inactive in test [8], in test [9] and in test [10].
Consider `CCCCCCCCN(C)CCCCCCCC`, for which the call in test [1], in [2], in test [3], in [4], in test [5] and in [6] was inactive. Moreover, the call in test [7], in test [9] and in test [10] was inactive.
Take `CO[C@H]1/C=C/O[C@@]2(C)Oc3c(C)c(O)c4c(O)c(c(/C=N/N5CCN(C)CC5)c(O)c4c3C2=O)NC(=O)/C(C)=C\C=C\[C@H](C)[C@H](O)[C@@H](C)[C@@H](O)[C@@H](C)[C@H](OC(C)=O)[C@@H]1C`: the compound was classed as inactive in [1], in test [2], in test [4], in [5], in test [6] and in test [7]. In addition, the outcome in test [9] and in test [10] was inactive. Further, the AC50 in test [3] is 46.2 µM (active).
Regarding `CCN(CC)C(=O)c1cc(S(=O)(=O)Cc2ccccc2)c(N2CCC(c3ccccc3)CC2)cc1N(CC)CCN(C)C`, the AC50 was 0.876 µM (active) in test [1]; 1.88 µM (active) in [2]; 1.12 µM (active) in test [3]; 7.7 µM (active) in test [4]; 1.93 µM (active) in test [5]. Besides, the result in test [6], in test [7], in test [9] and in test [10] was inactive.
With `CN(C)c1ccc(C(=C2C=CC(=[N+](C)C)C=C2)c2ccc(N(C)C)cc2)cc1`, the AC50 in [1] was 4.24 µM (active); in [2], 0.384 µM (active); in [3], 4.11 µM (active); in test [4] it was 12.4 µM (active); in test [5], 4.3 µM (active); in test [6], 40 µM (active). Besides, the figures for the AC50 in [7] and in test [9] were 6.59 µM (active) and 0.0403 µM (active), respectively. The result in test [10] was inactive.
In the case of `CC(C)(C)c1cc(/C=C2\SC(N)=NC2=O)cc(C(C)(C)C)c1O`, the AC50 in [1] is 41.6 µM (active); in test [3], 40.3 µM (active); in test [4], 27.4 µM (active); in test [5] it was 55.2 µM (active); in test [6], 60.5 µM (active); in test [7] it was 60 µM (active). Moreover, the half-maximal activity concentration (AC50) is 35.2 µM (active) in test [8] and 86.1 µM (active) in [9]. The compound was classed as inactive in [2] and in [10].
For `O=C(O)Cc1cc(I)c(Oc2ccc(O)c(I)c2)c(I)c1`, the compound was called inactive in test [1], in test [2], in test [3], in test [4], in test [5] and in [6]. In addition, the call in test [7], in test [8], in test [9] and in test [10] was inactive.
For `CCCCCCCCOc1ccc(C(=O)c2ccccc2)c(O)c1`, the compound was classed as inactive in test [1], in test [2], in [3], in test [4], in test [5] and in [6]. Further, the call in test [7], in test [9] and in test [10] was inactive.
As for `Cc1oc2c(NC(=O)c3c(Cl)cccc3Cl)cccc2c1C(C)(C)O`, the outcome in [1], in test [2], in [3], in test [4], in test [5] and in test [6] was inactive. Besides, the call in test [7], in [8], in test [9] and in test [10] was inactive.
Consider `CC1=CC(=O)/C(=C(/C)O)C(=O)O1`, for which the compound was classed as inactive in test [1], in [2], in test [3], in test [4], in test [5] and in test [6]. The call in test [7], in test [8], in test [9] and in [10] was inactive.

The values above are taken from PubChem BioAssay (EPA / NIEHS).
